Inconclusive results are not listed. Entries that show only a call come without a potency. The source holds several records for some structures; these can differ, active in one and inactive in another. The source made the active and inactive calls. Calls follow the shape of the dose curve; as a rule, active = well fitted inhibition curve with a large enough effect; inconclusive = small, poorly fitted or top-dose-only effect; inactive = flat fitted curve, though single readings scatter.

Experimental findings from PubChem BioAssay (NCATS) are described below.
Potency is read from the fitted curve at half-maximal effect.

The target of this test is Voltage-gated inwardly rectifying potassium channel KCNH2 (Homo sapiens) (UniProt Q12809). The test can be described thus: qHTS Assay for Small Molecule Inhibitors of the Human hERG Channel Activity (AID 588834).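 Also: lower thallium flux fluorescence means stronger hERG block; nearly all actives have a fitted effect of over 50% in size.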 Particulars: U2OS BacMam hERG, FluxOR thallium flux fluorescence; series mostly up to 46.1 µM. The essentials: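 Blockade is seen as reduced FluxOR thallium-flux fluorescence in U2OS cells expressing hERG from a BacMam construct, in Opti-MEM with 2% FCS. Concentration-response data fitted to the Hill equation for AC50.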
Voltage-gated inwardly rectifying potassium channel KCNH2 (Homo sapiens), sequence (Q12809 whole entry, looked up): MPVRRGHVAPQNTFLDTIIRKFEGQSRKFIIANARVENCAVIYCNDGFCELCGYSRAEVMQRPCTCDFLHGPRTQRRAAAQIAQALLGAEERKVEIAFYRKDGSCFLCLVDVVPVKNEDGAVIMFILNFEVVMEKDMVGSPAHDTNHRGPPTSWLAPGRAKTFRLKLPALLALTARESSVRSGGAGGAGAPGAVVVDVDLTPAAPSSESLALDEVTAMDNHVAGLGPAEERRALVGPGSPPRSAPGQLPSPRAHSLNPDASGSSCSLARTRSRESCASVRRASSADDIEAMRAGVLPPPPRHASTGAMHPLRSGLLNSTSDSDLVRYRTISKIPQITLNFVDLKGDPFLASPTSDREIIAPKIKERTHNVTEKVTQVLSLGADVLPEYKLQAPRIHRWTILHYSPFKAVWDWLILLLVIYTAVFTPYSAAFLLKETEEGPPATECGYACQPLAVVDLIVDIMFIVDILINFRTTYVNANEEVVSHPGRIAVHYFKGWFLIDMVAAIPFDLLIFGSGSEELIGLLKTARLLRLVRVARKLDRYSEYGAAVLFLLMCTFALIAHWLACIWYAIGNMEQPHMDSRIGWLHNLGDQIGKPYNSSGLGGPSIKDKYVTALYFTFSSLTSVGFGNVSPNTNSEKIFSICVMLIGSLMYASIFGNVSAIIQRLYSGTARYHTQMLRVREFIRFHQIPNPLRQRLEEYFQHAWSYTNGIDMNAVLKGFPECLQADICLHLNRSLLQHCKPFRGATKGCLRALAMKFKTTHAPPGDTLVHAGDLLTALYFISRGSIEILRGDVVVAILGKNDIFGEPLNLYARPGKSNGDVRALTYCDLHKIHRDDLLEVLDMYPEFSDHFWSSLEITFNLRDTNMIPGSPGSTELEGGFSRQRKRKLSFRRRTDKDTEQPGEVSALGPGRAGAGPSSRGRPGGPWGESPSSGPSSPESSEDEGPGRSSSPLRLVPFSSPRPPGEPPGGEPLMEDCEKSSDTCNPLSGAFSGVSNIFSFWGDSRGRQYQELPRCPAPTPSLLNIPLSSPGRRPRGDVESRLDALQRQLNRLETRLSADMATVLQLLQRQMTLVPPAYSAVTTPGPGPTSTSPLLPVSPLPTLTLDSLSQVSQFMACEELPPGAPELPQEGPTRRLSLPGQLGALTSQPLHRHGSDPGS
For the molecule `C[C@@H]([C@H](O)c1ccccc1)N(C)C`, the Potency entry was “inactive”.

As for `COc1ccc(OC)c([C@@H](O)[C@H](C)N)c1`, the Potency result was “inactive”. In the case of `O=S1(=O)N(CCN2CC=C(c3c[nH]c4cc(F)ccc34)CC2)c2cccc3c2N1CCC3`, the Potency was 7.08 µM (active). The same measure for `O=C1C[C@@H]2OCC=C3CN4CC[C@]56c7ccccc7N1[C@H]5[C@H]2[C@H]3C[C@H]46` (tested in a mixture with another compound): 25.1 µM (active) and inactive; for `CCCN(CCC)CCc1c[nH]c2ccc(C(N)=O)cc12`: 6.31 µM (active).

With `C[N+]1(C)[C@@H]2CC(OC(=O)[C@H](CO)c3ccccc3)C[C@H]1[C@H]1O[C@@H]12` (stereo not given in full), the Potency entry was “inactive”. As to `C=CCN1C[C@@H](C)N([C@H](c2ccc(C(=O)N(CC)CC)cc2)c2cccc(OC)c2)C[C@@H]1C`, the Potency was 4.47 µM (active). On to `Cc1ccccc1-n1c(CF)nc2ccc(N)cc2c1=O`, for which the Potency entry is “inactive”. With `CCCN(CCC)C1CCc2cccc(O)c2C1` (stereo not given), the Potency entry is “inactive”. As to `CCC(=O)O[C@]1(c2ccccc2)CCN(C)C[C@H]1C`, the Potency result was “inactive”. With `CO[C@H]1[C@@H](O)C[C@H](O[C@H]2[C@@H](O)C[C@H](O[C@H]3[C@@H](O)C[C@H](O[C@H]4CC[C@@]5(C)[C@H](CC[C@@H]6[C@@H]5C[C@@H](O)[C@]5(C)[C@@H](C7=CC(=O)OC7)CC[C@]65O)C4)O[C@@H]3C)O[C@@H]2C)O[C@@H]1C`, the Potency entry is “inactive”. On to `CN(N=O)c1cc(O)ccc1O`, for which the Potency entry is “inactive”. In the case of `O=c1ccc2cc(O[C@@H]3O[C@H](CO)[C@@H](O)[C@H](O)[C@H]3O)c(O)cc2o1`, the Potency entry was “inactive”.

Regarding `CN1CCC(c2c[nH]c3ccc(O)cc23)CC1`, the Potency was 2 µM (active). As to `F/C(COc1ccc2c(c1)[nH]c1ccccc12)=C1/CN2CCC1CC2`, the Potency is 22.4 µM (active). On to `NC(C(=O)O)c1cc(=O)[nH]o1` (stereo not given), for which the Potency result is “inactive”. As to `COc1ccc2c(c1)C13CCCCC1C(C2)N(C)CC3` (stereo not given), the Potency entry is “inactive”. For `CN(C)[C@@H]1C(=O)C(C(N)=O)=C(O)[C@@]2(O)C(=O)C3=C(O)c4c(O)ccc(Cl)c4[C@@](C)(O)[C@H]3C[C@@H]12` the value was “inactive”; for `CC(Cc1ccc(OCC(=O)O)cc1)NCC(O)c1cccc(Cl)c1` (stereo not given), “inactive”.

With `CO[C@H]1CC=C2CCN3CCC4=C(CC(=O)OC4)[C@]23C1`, the Potency entry was “inactive”. Consider `CC(C)(O)[C@@H]1[C@H]2OC(=O)[C@@H]1[C@]1(O)C[C@H]3O[C@]34C(=O)O[C@H]2[C@]14C`, for which the Potency result was “inactive”. Regarding `CC1(C)[C@H](C=C(Cl)Cl)[C@H]1C(=O)OCc1c(F)c(F)cc(F)c1F`, the Potency result is “inactive”. In the case of `COc1ccc2[nH]c3c(c2c1)CCNC3`, the Potency result was “inactive”. Regarding `NC(N)=Nc1ccc2[nH]c3c(c2c1)C[C@@]1(O)[C@H]2Cc4ccc(O)c5c4[C@@]1(CCN2CC1CC1)[C@H]3O5`, the Potency result was “inactive”. As to `C[C@]12CC[C@H]3[C@@H](CCC4=C(O)C(=O)CC[C@@H]43)[C@@H]1CC[C@@H]2OC(=O)CCC1CCCC1`, the Potency entry was “inactive”. Take `CC(N)[C@H](O)c1ccc(O)c(O)c1` (stereo not given in full): the Potency entry was “inactive”.

For `CC(=O)NBr`, the Potency entry is “inactive”. On to `NC(CCCCCP(=O)(O)O)C(=O)O` (stereo not given), for which the Potency result was “inactive”. Regarding `COc1ccc2c(c1)/C(=C/c1cnc[nH]1)C(=O)N2`, the Potency result was “inactive”. `CC1(C(=O)O)C2CCC(O2)C1(C)C(=O)O` (stereo not given): the Potency entry is “inactive”.

In the case of `[2H]C([2H])([2H])[C@H](N)Cc1ccccc1`, the Potency entry is “inactive”. Regarding `Ic1ccccc1CNC1C2CCN(CC2)C1C(c1ccccc1)c1ccccc1` (stereo not given), the Potency is 1 µM (active). Consider `CC(C)NP(=O)(NC(C)C)OP(=O)(NC(C)C)NC(C)C`, for which the Potency entry is “inactive”. Regarding `CCCN1CCCC2Cc3[nH]ncc3CC21` (stereo not given), the Potency result was “inactive”. With `C[C@]12CC[C@H](O)C[C@H]1CC[C@@H]1[C@@H]2CC[C@]2(C)[C@@H](c3ccc(=O)oc3)C[C@H]3O[C@]132`, the Potency result was “inactive”.

For `CC(N)Cc1c[nH]c2ccc(OCc3cccs3)cc12` (stereo not given), the Potency is 2.82 µM (active). As for `CN(C)CCCCCCN(C)C` (tested in a mixture with another compound), the Potency result is “inactive”. Regarding `CN(N=O)c1ccc(O)c(O)c1`, the Potency entry was “inactive”.

Turning to `COC(COC(N)=O)C1=C(N2CC2)C(=O)C(C)=C(N2CC2)C1=O` (stereo not given), the Potency result is “inactive”. For `COc1cc2c(cc1OC)[C@@]13CCN4CC5=CCO[C@H]6CC(=O)N2[C@H]1[C@H]6[C@H]5C[C@H]43` the value was “inactive”.
